Test in all cases: NCI-60 one-dose screen, 48 h (100 = growth as untreated, 0 = no growth, -100 = all killed)
One experiment deals with SK-MEL-2 melanoma. The settings on record: 10 µM unless noted.
Another experiment has as its system EKVX NSCLC. The note with it: 10 µM unless noted.
The next experiment deals with SN12C renal. The settings on record: 10 µM unless noted.
The next experiment concerns UO-31 renal. The settings on record: 10 µM unless noted.
The subject of a further experiment is TK-10 renal. The settings on record: 10 µM unless noted.
Another experiment deals with ACHN renal. The note with it: 10 µM unless noted.
A further experiment has as its system CAKI-1 renal. The note with it: 10 µM.
A further experiment relates to CCRF-CEM leukemia. The settings on record: 10 µM unless noted.
In another experiment the test system is MOLT-4 leukemia. The note with it: 10 µM unless noted.
The test system of another experiment is SR leukemia. The settings on record: 10 µM unless noted.
Another experiment has as its system OVCAR-8 ovarian. The note with it: 10 µM unless noted.
Another experiment concerns OVCAR-5 ovarian. The note with it: 10 µM unless noted.
The next experiment concerns OVCAR-4 ovarian. The note with it: 10 µM unless noted.
The test system of the next experiment is SK-OV-3 ovarian. The settings on record: 10 µM unless noted.
A further experiment has as its system IGROV1 ovarian. The note with it: 10 µM unless noted.
The subject of the next experiment is OVCAR-3 ovarian. The note with it: 10 µM unless noted.
The subject of a further experiment is HS 578T breast. The settings on record: 10 µM unless noted.
The subject of the next experiment is NCI/ADR-RES ovarian. The settings on record: 10 µM unless noted.
The next experiment deals with RPMI-8226 leukemia. The settings on record: 10 µM unless noted.
The next experiment relates to A498 renal. The settings on record: 10 µM unless noted.

This is part of a sample that, as a whole, favours compounds with a hit. Of some 83,000 tested, about 20% had one in any assay.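 Percent growth is the endpoint: 0 to 100 indicates growth inhibition (40 means 60% inhibition), 0 means no net growth, and negative values indicate cell death.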 Values without a mark were called inactive. Active and inactive are the calls of the source. The calls were made as follows: active = growth percent below 10; inactive = the rest.

On to `Cc1cc(F)cc(NS(=O)(=O)c2ccc(-c3cnc(C4CC4)o3)cc2)c1`, for which the growth with SK-MEL-2 melanoma was 67%; with EKVX NSCLC, 34.3%; in the experiment with SN12C renal, 44.8%; in the experiment on UO-31 renal, 43.2%; in the experiment on TK-10 renal, 53.5%; with ACHN renal it was 44.4%. The growth in the experiment with CAKI-1 renal was 39.9%; with CCRF-CEM leukemia, 20.8%; with MOLT-4 leukemia, 26.1%; in the experiment on SR leukemia, 27.5%; in the experiment on OVCAR-8 ovarian, 35.8%; with OVCAR-5 ovarian, 43%. In addition, the growth in the experiment with OVCAR-4 ovarian is 49.6%; in the experiment with SK-OV-3 ovarian, 58.2%; in the experiment with IGROV1 ovarian it was 32.4%; in the experiment on OVCAR-3 ovarian, -10.1% (active); in the experiment with HS 578T breast, 34.1%; in the experiment on NCI/ADR-RES ovarian it was 6.6% (active).
As for `CCNC(=O)Oc1ccc(/C(=C(/C)c2ccc(Cl)cc2)c2ccc(OCCN3CCCC3)cc2)cc1`, the growth is 104% in the experiment on SK-MEL-2 melanoma; 80.2% with EKVX NSCLC; 75.4% with SN12C renal; 65.8% in the experiment with UO-31 renal; 97.6% with TK-10 renal; 95% in the experiment on ACHN renal. Besides, the growth was 85.7% in the experiment with CAKI-1 renal; 58.6% with MOLT-4 leukemia; 23.2% in the experiment on SR leukemia; 87.7% in the experiment with OVCAR-8 ovarian; 90.5% in the experiment on OVCAR-5 ovarian; 88.6% in the experiment on OVCAR-4 ovarian. The growth was 106% in the experiment on SK-OV-3 ovarian; 78.1% with IGROV1 ovarian; 99.8% with OVCAR-3 ovarian; 92.8% with HS 578T breast; 78.7% in the experiment on NCI/ADR-RES ovarian.
On to `O=c1[nH]c(CNc2ccc(NCc3c(-c4ccccc4)no[n+]3[O-])cc2)nc2c1cnn2-c1ccccc1`, for which the growth was 77.2% in the experiment with SK-MEL-2 melanoma; 51.3% with EKVX NSCLC; 78.9% in the experiment with SN12C renal; 55.9% in the experiment with UO-31 renal; 102% in the experiment with TK-10 renal; 70.4% with ACHN renal. The growth in the experiment with CAKI-1 renal was 55.1%; with CCRF-CEM leukemia it was 57.9%; in the experiment on MOLT-4 leukemia, 44%; with SR leukemia it was 45.7%; in the experiment with OVCAR-8 ovarian it was 79.4%; in the experiment on OVCAR-5 ovarian, 109%. The growth is 64.3% with OVCAR-4 ovarian; 102% in the experiment with SK-OV-3 ovarian; 73.5% in the experiment with IGROV1 ovarian; 94.4% in the experiment with OVCAR-3 ovarian; 85.8% with HS 578T breast; 60.6% in the experiment with NCI/ADR-RES ovarian.
As to `O=C(COc1ccc(C2SCC(=O)N2c2ccccc2)cc1)c1ccccc1` (stereo not drawn), the growth was 103% in the experiment with SK-MEL-2 melanoma; 81.2% in the experiment with EKVX NSCLC; 92.3% in the experiment with SN12C renal; 78.5% with UO-31 renal; 124% with TK-10 renal; 92.5% with ACHN renal. Also, the growth with CAKI-1 renal is 79.2%; in the experiment with CCRF-CEM leukemia it was 98.9%; with MOLT-4 leukemia it was 88.8%; in the experiment on SR leukemia it was 91.5%; with RPMI-8226 leukemia it was 91.9%; with OVCAR-8 ovarian, 94.1%. Moreover, the growth in the experiment with OVCAR-5 ovarian is 104%; in the experiment with OVCAR-4 ovarian, 107%; with SK-OV-3 ovarian it was 111%; with OVCAR-3 ovarian, 116%; with HS 578T breast, 94.1%; in the experiment with NCI/ADR-RES ovarian, 96.5%.
For `CCOC(=O)C1=C(C)Nc2nnc(Nc3ccccc3)n2C1c1ccccc1` (stereo not drawn), the growth with SK-MEL-2 melanoma was 99.7%; in the experiment on EKVX NSCLC, 69%; with SN12C renal, 30.5%; in the experiment with UO-31 renal it was 69.5%; in the experiment on TK-10 renal, 81.8%; in the experiment on ACHN renal, 14.7%. The growth in the experiment on CAKI-1 renal was 69%; with CCRF-CEM leukemia, 69.5%; in the experiment with RPMI-8226 leukemia, 77%; with OVCAR-8 ovarian it was 72.5%; in the experiment on OVCAR-5 ovarian it was 91.2%; with OVCAR-4 ovarian it was 34.6%. For the same compound, the growth in the experiment on SK-OV-3 ovarian is 94.6%; with IGROV1 ovarian, 62.8%; in the experiment on OVCAR-3 ovarian it was 5.94% (active); in the experiment with HS 578T breast, 75.8%; with NCI/ADR-RES ovarian, 70.8%.
With `CN(C)C(=O)c1ccccc1-n1cnc2ccccc2c1=O`, the growth in the experiment with SK-MEL-2 melanoma was 107%; in the experiment on EKVX NSCLC it was 101%; with SN12C renal it was 92.7%; in the experiment with UO-31 renal, 92.8%; with TK-10 renal, 97.6%; in the experiment on ACHN renal it was 96.3%. The growth is 90.1% with CAKI-1 renal; 97.4% in the experiment with CCRF-CEM leukemia; 102% in the experiment with MOLT-4 leukemia; 103% in the experiment with SR leukemia; 103% with OVCAR-8 ovarian; 104% with OVCAR-5 ovarian. The growth is 106% with OVCAR-4 ovarian; 107% in the experiment on SK-OV-3 ovarian; 99.9% with IGROV1 ovarian; 110% in the experiment on OVCAR-3 ovarian; 108% in the experiment with HS 578T breast; 102% with NCI/ADR-RES ovarian.
Consider `O=C(Nc1ccccc1)Nc1nc2ccc([N+](=O)[O-])cc2s1`, for which the growth in the experiment on SK-MEL-2 melanoma was -10.8% (active); with EKVX NSCLC, 8.64% (active); in the experiment on SN12C renal, 2.88% (active); in the experiment with UO-31 renal it was 8.95% (active); in the experiment with TK-10 renal it was 5.92% (active); in the experiment with ACHN renal it was 3.7% (active). The growth in the experiment on CAKI-1 renal is 3.46% (active); with CCRF-CEM leukemia it was 14.7%; in the experiment with MOLT-4 leukemia it was 11.6%; with SR leukemia, 2.29% (active); in the experiment with OVCAR-8 ovarian it was 12.1%; in the experiment with OVCAR-5 ovarian it was 12.1%. Further, the growth with OVCAR-4 ovarian was -4.54% (active); in the experiment on SK-OV-3 ovarian, -7.62% (active); in the experiment with IGROV1 ovarian, 19.7%; in the experiment on OVCAR-3 ovarian, 4.1% (active); with HS 578T breast, 5.92% (active); in the experiment on NCI/ADR-RES ovarian, 2.34% (active).
Take `C/C=C/[C@@H]1C=C[C@@H]2C[C@H](C)CC[C@H]2[C@]1(C)/C(O)=C1/C(=O)[C@H](CO)N(C)C1=O`: the growth was 79.2% with SK-MEL-2 melanoma; 55.6% in the experiment on EKVX NSCLC; 45.8% in the experiment with SN12C renal; 56.2% in the experiment on UO-31 renal; 67.7% in the experiment on TK-10 renal; 73.7% in the experiment with ACHN renal. The growth in the experiment with A498 renal was 43.5%; in the experiment with CCRF-CEM leukemia it was 40.4%; in the experiment with MOLT-4 leukemia, 60.6%; with SR leukemia it was 59.2%; in the experiment with RPMI-8226 leukemia, 36.5%; in the experiment on OVCAR-8 ovarian, 43.4%. Besides, the growth was 118% with OVCAR-5 ovarian; 70.5% with OVCAR-4 ovarian; 75% in the experiment on SK-OV-3 ovarian; 57.3% in the experiment with IGROV1 ovarian; 49.1% in the experiment with OVCAR-3 ovarian; 67.9% in the experiment on HS 578T breast. The growth with NCI/ADR-RES ovarian is 6.87% (active).

For the origin of these results see PubChem BioAssay (NCI).
